# Test results published in PubChem BioAssay AID1117359 (Southern Research Institute, 2015).
# The whole screen tested about 1,500 compounds, of which about 460 (31%) were called active. The list is a sample of the results. Results with a measured potency or affinity are listed apart. Values without a mark were called inactive.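 Rule for the calls: active = viability at or below 80% at any tested concentration, marking the compound as toxic; inactive = the rest.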
# Test: THP-1 cell cytotoxicity, dose response, cytotoxicity control for Vif-APOBEC3G degradation inhibitor project, THP-1 cells (AID 1117359)
# Conditions: THP-1 viability, CellTiter-Glo luminescence, 72 h; series mostly up to 40 µM; viability: at the top concentration
SMILES,viability [%],outcome
CCN(CC(=O)Nc1c(F)cccc1F)C(=O)c1cccc(-n2cccc2)c1,107,
CCCCC1=CC2=C(c3ccco3)C(=O)C(C)(OC(=O)c3ccc(OC)cc3)C(=O)C2=CN1CCCCO (centres undefined),104,
CC(=O)Nc1ccc(C=C(C#N)c2ccc(C)cc2)cc1,95.3,
CCOc1ccc(CCNC(=O)C2CC(C)=CCC2C(=O)O)cc1OCC (centres undefined),101,
CCCCc1cc(=O)oc2cc(OCC(=O)N(CC)CC)c(Cl)cc12,86.8,
C[C@H](NC(=O)NCc1cccs1)C(=O)O,93.5,
CSc1cccc(NC(=O)C(C)C)c1,92.3,
CCOC(=O)c1cc2c(c(CCO)n1)[C@H](CCO)N(S(=O)(=O)C(C)(C)C)C2,91.3,
Cc1oc(/N=C/c2cccc3ccccc23)c(C#N)c1C,90.9,
CCN1CCN(Cc2cc(=O)oc3ccc(C)cc23)CC1,104,
COC(=O)C(Cc1c[nH]c2ccccc12)NC(=O)C(C)C (centres undefined),107,
Cc1ccc(NC(=O)C(C)Sc2nc3nc(C)cc(C)n3n2)cc1 (centres undefined),102,
O=S(=O)(c1ccc2nc(-c3ccco3)c(-c3ccco3)nc2c1)N1CCOCC1,,inactive
Cc1ccc(CNC(=O)CN(c2cccc([N+](=O)[O-])c2)S(C)(=O)=O)cc1,98.8,
CC(NC(=O)C(NS(=O)(=O)c1cccs1)C(C)C)c1ccc(S(N)(=O)=O)cc1 (centres undefined),99,
Cc1cc(=O)nc2c3ccccc3n(C(C)C(=O)NCCC(C)C)n12 (centres undefined),94,
Cc1cc(C)cc(N(CCC#N)C(=O)CSc2nc3nc(C)cc(C)n3n2)c1,86.5,
Cc1ccc(OCc2ccc(C(=O)NN)o2)cc1C,89.7,
Cc1c(NC(=O)COC(=O)c2ccccc2Cl)c(=O)n(-c2ccccc2)n1C,103,
NC(=O)c1ccc(NC(=O)CSc2nc3ccccc3c(=O)n2CCCN2CCOCC2)cc1,95.7,
O=C(NC1CCCCC1)C(c1ccc(Cl)cc1)N(C(=O)c1ccccn1)c1cccnc1 (centres undefined),102,
Cc1ccccc1Cn1cc(NC(=O)c2cc(C3CC3)on2)cn1,91.4,

SMILES,viability [%],outcome
O=C(c1cccc(S(=O)(=O)N2CCCC2)c1)N1CCOCC1,101,
COc1ccc(NC(=S)N(CCCN2CCCC2)Cc2ccco2)cc1,94.6,
CCOC(=O)C1(Cc2ccc(OC)cc2)CCN(C(=O)c2cccc3nccnc23)CC1,99.2,
CCOc1ccc(-n2c(C)nc(O)c2N=Nc2ccccc2)cc1,94.9,
COc1cccc(NC(=O)Nc2nnc(N3C(C)CCCC3C)s2)c1 (centres undefined),93.2,
O=C1N=C(N2CCN(c3ccccc3)CC2)S/C1=C\c1ccco1,86.3,
CCCCn1c(N)c(N(CCOC)C(=O)c2cc(-c3ccco3)nc3ccccc23)c(=O)[nH]c1=O,101,
CCOc1ccc(/C=C2\SC(=S)N(CCC(=O)O)C2=O)cc1,100,
C=CCOc1ccc(/C=C2\SC(=S)N(CCC(=O)O)C2=O)cc1,108,
CN(CCC#N)C(=O)COC(=O)c1c2c(nc3ccccc13)/C(=C\c1ccco1)CC2,83,
COc1ccccc1C(C#N)N1N=C(C)CC1(C)C (centres undefined),107,
CCCN(CC(=O)Nc1ccccc1C)C(=O)COC(=O)c1cnc(C)cn1,105,
O=C(COc1ccccc1C(=O)O)Nc1ccc(SC(F)F)cc1,102,
COc1ccccc1NC(=O)COC(=O)c1cc2c(s1)CCC2,81,
CN(C)CCCN(CCCN(C)C)C(=S)Nc1ccc(S(=O)(=O)N2CCOCC2)cc1,96.8,
CCNc1ccc(Br)cc(C(=O)/C=C/c2ccc(Cl)cc2)c1=O,83.2,
CNc1ccc(Br)cc(C(=O)/C=C/c2ccc(OC)cc2)c1=O,89,
COc1ccc(Br)c(C(=O)NC(C)(C)CO)c1,97.4,
O=C(CCc1ccccc1)NNC(=S)NCCc1ccccc1,82,
O=C1CCCCC1Oc1ccc2ccc(=O)oc2c1 (centres undefined),119,
Cc1ccc(OCCC(=O)OCC(=O)c2ccc3c(c2)NC(=O)CO3)cc1,121,
Oc1ccc(/C=N/N2CCCCC2)c(O)c1O,111,

SMILES,viability [%],outcome
Oc1ccc(/C=N/N2CCOCC2)c(O)c1O,90.6,
CN=c1scc(C)n1/N=C/c1ccc(O)c(O)c1O,,inactive
CCOC(=O)C1CCCN(C(=O)c2cc(-c3ccco3)nc3ccccc23)C1 (centres undefined),91.6,
Cc1nn(Cc2ccccc2)c(C)c1/C=N/NC(=O)c1ccccc1O,96.5,
C=C(C)C(=O)Nc1cccc(C2=NOC3(C2)C[C@@H](C(N)=O)N(C(=O)/C=C/CC)C3)c1 (some centres undefined),101,
O=C1N=C(N2CCOCC2)SC1=Cc1ccco1,88.8,
O=C(/C=C/c1ccco1)c1cccnc1,101,
COc1cc(-n2cnnn2)ccc1S(=O)(=O)N1CCOCC1,106,
O=[N+]([O-])c1ccc(Cl)c(S(=O)(=O)Nc2cccc(S(=O)(=O)NC3=NCCC3)c2)c1,116,
CN1CCN(/C=C(\C#N)S(=O)(=O)c2ccc(Cl)cc2)CC1,95.5,
CC(C)(C)NC(=O)/C(=C/c1ccco1)c1ccccc1,106,
COc1ccc(CN2CCSCC2)cc1C,90.2,
COc1ccc(C(=O)CSc2nnc3n2CCCN3C(=O)Nc2ccccc2)cc1,91,
CCC1=NN2C(=N)/C(=C\c3cccn3-c3cccc(Cl)c3)C(=O)N=C2S1,92.3,
O=C(Nn1cnnc1)c1cc(-c2cccc(Br)c2)nc2ccccc12,101,
CC(C)Cn1c(SCC(=O)Nc2cccnc2Cl)nnc1-c1ccco1,99.8,
CC(CNc1ccccc1O)C(=O)O (centres undefined),90.3,
C=CCc1cc(Cl)ccc1OC(=O)Nc1cccc(Cl)c1,86.7,
[O-]/[N+](=C\C=C\c1ccccc1)c1ccccc1,95.6,
O=C(COC(=O)C12CC3CC(CC(Br)(C3)C1)C2)Nc1ccc2[nH]c(=O)[nH]c2c1,87.7,
Cc1cccc(NC(=O)CSc2nnc(CCC(=O)Nc3ccc(C)c(Cl)c3)n2C)c1,99.7,
N=C1C=CC=C2C1=NC1(CCCCC1)N2O,91.8,

SMILES,viability [%],outcome
CC(=O)c1ccc(N2C(=NC(=O)C3CCCO3)SC3CS(=O)(=O)CC32)cc1 (centres undefined),102,
C[C@@H]1NC(=O)[C@H](CCC(N)=O)NC(=O)c2cc([N+](=O)[O-])cc(I)c2NCCC[C@@H](C(N)=O)NC1=O,97,
Cn1cc(CN2CCN(CCO)CC2)c(-c2ccc(Oc3ccccc3)cc2)n1,89.5,
O=C(CSc1nnc(Cc2ccc(Cl)cc2)o1)Nc1ccccc1,101,
COc1cccc(CNCC(=O)Nc2ccc(N3CCOCC3)cc2)c1,105,
COc1ccccc1N1C(=O)CC(Nc2ccc(N3CCOCC3)cc2)C1=O (centres undefined),113,
O=C(CC1C(=O)NCCN1Cc1ccc(F)cc1)NCCN1CCCc2ccccc21 (centres undefined),93.5,
CCc1cccc(NC(=O)CCS(=O)(=O)c2ccc(Br)cc2)c1,87.2,
O=C(CSc1nccc(=O)[nH]1)Nc1ccc2c(c1)OCCO2,103,
COc1ccc(NC(=O)C2CCCNC2)cc1OCC(C)C (centres undefined),96,
Cc1cc(/C=C2\SC(=S)NC2=O)c(C)n1-c1ccccc1,106,
Cc1c(C)n(C(=O)CSc2nc3ccccc3[nH]2)c2ccccc12,102,
COc1ccc(C(=O)NC2CC3CCCC(C2)N3CC(C)C)cc1 (centres undefined),108,
Cc1ccc(NC(=O)CSc2nnc([C@H](C)NC(=O)OC(C)(C)C)o2)c(C)c1,86.8,
CCOc1cc(C(C(=O)NCC2CCCO2)N(C(=O)Cn2nnc3ccccc32)c2cccc(OC)c2)ccc1O (centres undefined),98.6,
COc1cc(/C=C2/C(=O)N(c3ccc(Br)cc3)N=C2C)cc(OC)c1OC,92.3,
O=C1NCC(O)=C1C=NC12CC3CC(CC(C3)C1)C2,97.2,
CCN(CC)C(=O)CN1C(=O)C2(NC(=O)c3ccccc3N2)c2ccccc21 (centres undefined),93.6,
CCc1cc2c(=O)n(-c3ccc(C)cc3)cnc2s1,89.1,
CC(=O)NC1=NC(=O)/C(=C/c2cc(C)n(-c3cccc(C(=O)O)c3)c2C)S1,92.4,
O=C1NC(c2cccc(Br)c2)=N/C1=C\c1ccco1,88.8,
O=C1CC(c2ccco2)CC(O)=C1C=Nc1cc(Cl)ccc1Cl (centres undefined),86.1,

SMILES,viability [%],outcome
Nc1ccccc1NC1=CC(=O)CC(c2ccco2)C1 (centres undefined),102,
O=C1CCC/C(=N\NC(=O)c2ccc(COc3cccc4cccnc34)cc2)C1,89.2,
O=C(NN(C(=O)c1ccccc1)c1ccccc1)c1ccccc1,105,
Oc1ccc(/C=N/N2CCCCC2)c(O)c1,89.5,
S=c1[nH]nc(C2CC2)n1Cc1ccco1,110,
CCC(C)[C@H](NC(=O)Nc1ccccc1F)C(=O)OC (some centres undefined),87,
Cc1nc2ccccc2n2c(O)c(CC(=O)O)cc12,102,
O=S(=O)(O)c1cc(Cl)cc(N=Nc2ccc(O)cc2O)c1O,112,
Cc1nc2ccc(NS(=O)(=O)c3ccc(F)cc3F)cc2s1,83.6,
CC(C)CN(C(=O)CN1CCN(c2ccc(O)cc2)CC1)c1c(N)n(CC(C)C)c(=O)[nH]c1=O,90.8,
O=c1oc2c(O)c(O)cc3c(=O)oc4c(O)c(O)cc1c4c23,81.6,
CN(Cc1ccccc1)C(=O)C1CCCN1S(=O)(=O)c1ccc2c(c1)n(C)c(=O)c(=O)n2C (centres undefined),104,
CC1(C)Cc2nc3sc(C(=O)O)c(N)c3cc2CS1,85.6,
O=c1cc2oc3cc(O)c(O)cc3c(-c3ccccc3O)c-2cc1O,84.8,
COCCn1c(SCC(=O)Nc2cc(C)on2)nc2cc(Cl)ccc2c1=O,95.7,
CCCCS(=O)(=O)N1CCCC(C(=O)N2CCOCC2)C1 (centres undefined),91.6,
COc1ccc(S(=O)(=O)NNC(=O)c2sccc2-n2cccc2)cc1,93.2,
COc1ccc(NS(=O)(=O)c2cccc(C(=O)NNC(=O)c3cccn3C)c2)cc1,96.1,
Cc1ccc(C(=O)O)cc1-c1ccc(/C=C2/NC(=O)N(c3ccccc3)C2=O)o1,104,
COC(=O)C1C(O)=C(C=Nc2ccc(N)cc2)C(=O)CC1(C)C (centres undefined),86.8,
COc1ccc(/C(O)=C2/C(=O)C(=O)N(c3ccccn3)C2c2ccc(F)cc2)cc1 (centres undefined),88.5,
